Unmarked numbers belong to inactive results. Records with an inconclusive call do not appear. Active and inactive are the calls of the source. Unless noted, calls follow the shape of the dose curve; as a rule, active = well fitted curve in the direction sought with a large enough effect; inconclusive = small, poorly fitted or top-dose-only effect, or another doubt; inactive = no such curve, though single readings can be large; an effect the other way counts as inactive or inconclusive.

Assay [1] in a line: AP1 Signaling Pathway (AID 357; active = well fitted curve in either direction with a large enough effect, not every such curve was filed as active; also: % is scaled to controls: 0 for no effect and ±100 for the full control effect). The following applies: ME-180 AP-1-bla reporter, EGF-induced, beta-lactamase ratio, 5 h; at 17.2 µM (top of the series) unless noted. In a few lines: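 Read-out was the 460nm/530nm emission ratio (excitation 405nm) after CCF4 loading for 2.5 hours at room temperature. Cells carried an AP-1-driven beta-lactamase reporter, were stimulated with EC50 EGF plus compound for 5 hours, and AC50 values came from titrations.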

Assay [2] concerns the target Glucocorticoid receptor (Homo sapiens) (UniProt P04150). The assay is described as follows: GR-GFP Redistribution (AID 450;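 active = compounds whose dose series gives a full or clear partial fitted curve of increased nuclear translocation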; also: potency is read from the fitted curve at half-maximal effect).
Assay [3] can be described thus: qHTS Assay for Identification of Small Molecule Agonists for Hypoxia Response Element Signaling Pathway (AID 914; active = well fitted activation curve with a large enough effect in the signal ratio, with a control signal flat, not every such curve was filed as active; the % refers to the signal ratio; also: potency is read from the fitted curve at half-maximal effect). The following applies: ME-180 HRE-bla reporter, beta-lactamase ratio, CoCl2, 17 h; activation: stronger effect = higher value. In outline: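 Reporter activity (beta-lactamase, CCF4 460nm/530nm ratio) in HRE-bla ME-180 cells is recorded after 17 h compound exposure with EC50 CoCl2 at 37 degrees Celsius. AC50 values come from titration data.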
In general terms: qHTS replaces the single test concentration by a dilution series.

Assay [4] deals with Cytochrome P450 1A2 (Homo sapiens) (UniProt P05177). The assay is described as follows: p450-cyp1a2 (AID 410; calls by dose curve). In outline:
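Luminescent readout of luciferin formed from Luciferin-ME by human CYP1A2; data normalized against complete inhibition by 57 uM furafylline. Enzyme 20nM, substrate 100uM at Km, 100mM KPO4 buffer, 60 min reaction at room temperature.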

Assay [5] in a line: NFAT Signaling Pathway (AID 444; active = well fitted curve in either direction with a large enough effect, not every such curve was filed as active;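 also: carbachol stimulus at about its EC50 of 1 µM final; % is scaled to controls: 0 for no effect and ±100 for the full control effect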). The note with it: Jurkat NFAT-bla M1, carbachol, beta-lactamase ratio, 5 h; at 17.2 µM (top of the series) unless noted. In outline: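 Jurkat cells with NFAT-driven β-lactamase reporter and co-expressed M1 receptor, stimulated with carbachol (final 1 uM, ~EC50), compound titration, 5 h at 37 °C. CCF4 loaded 1 h at RT; 460/530 nm ratio gave %activity and AC50.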

The nature of assay [6]: Stat Signaling Pathway (AID 446; active = well fitted curve in either direction with a large enough effect, not every such curve was filed as active;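 also: ME-180 cervical cancer cells given 40 pM IL-6 alongside compound; SIE-controlled beta-lactamase reporter measured as 460/530 nm FRET emission ratio; % is scaled to controls: 0 for no effect and ±100 for the full control effect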). The note with it: ME-180 SIE beta-lactamase reporter, IL-6 stimulated, 5 h; at 17.2 µM (top of the series) unless noted. In outline: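 ME-180 cells carrying a SIE-driven beta-lactamase reporter are stimulated with 40 pM IL-6 for 5 h at 37C in the presence of compound. The 460/530 nm FRET substrate ratio is read after 2.5 h at RT. Data are normalised to 300 pM IL-6 and to 125 nM JAK inhibitor controls.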

The target of assay [7] is Glucocorticoid receptor (Homo sapiens) (UniProt P04150). Description: GR-EFC Redistribution (AID 451; calls by dose curve; also: potency is read from the fitted curve at half-maximal effect). The following applies: CHO-K1 GR-EFC translocation, beta-gal luminescence, 2 h. In outline:
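CHO-K1 cells expressing nuclear EA and GR-ED fragments of b-gal; compounds titrated up to 46 uM final, 2 h at 37 C. GR nuclear translocation read as complemented b-gal luminescence after 1 h RT detection.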

Assay [8] addresses Mitogen-activated protein kinase 10 (Mus musculus) (UniProt Q61831). The assay is described as follows: JNK3 AlphaScreen Assay (AID 530; active = well fitted curve in either direction with a large enough effect, not every such curve was filed as active;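 also: kinase came from lysate of stimulated human HepG2 cells; signal reports phosphorylation of biotinylated GST-cJun 1-79 at Ser73 with 10 µM ATP; % is scaled to controls: 0 for no effect and ±100 for the full control effect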). In outline:
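Pre-activated (IL-1β/TNFα) JNK3 in HepG2 lysates phosphorylates biotin-GST-cJun(1-79), 10 uM ATP; anti-phospho-cJun(Ser73) AlphaScreen read at room temperature, pH 7.6 Tris buffer. Compounds pre-incubated 15 min as titrations.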
A general note: Bead proximity is the source of the signal in Alpha formats.

The target in assay [9] is 3',5'-cyclic-AMP phosphodiesterase 4B (Homo sapiens) (UniProt Q07343). The assay is described as follows: qHTS Assay for Inhibitors of PDE-IV (AID 607; active = well fitted activation curve with a large enough effect in the main read-out, with a control signal flat, not every such curve was filed as active; also: % of control where 0% means no effect). In a few lines: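 HEK293 ACTOne cells with CNG channel (1000/well), endogenous PDE4; membrane potential dye, compounds up to 22.9 uM final. Fluorescence Ex 535/Em 590; RO 20-1724 (100 uM final) as reference.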
Chain of 3',5'-cyclic-AMP phosphodiesterase 4B (Homo sapiens) (Q07343 whole entry, looked up): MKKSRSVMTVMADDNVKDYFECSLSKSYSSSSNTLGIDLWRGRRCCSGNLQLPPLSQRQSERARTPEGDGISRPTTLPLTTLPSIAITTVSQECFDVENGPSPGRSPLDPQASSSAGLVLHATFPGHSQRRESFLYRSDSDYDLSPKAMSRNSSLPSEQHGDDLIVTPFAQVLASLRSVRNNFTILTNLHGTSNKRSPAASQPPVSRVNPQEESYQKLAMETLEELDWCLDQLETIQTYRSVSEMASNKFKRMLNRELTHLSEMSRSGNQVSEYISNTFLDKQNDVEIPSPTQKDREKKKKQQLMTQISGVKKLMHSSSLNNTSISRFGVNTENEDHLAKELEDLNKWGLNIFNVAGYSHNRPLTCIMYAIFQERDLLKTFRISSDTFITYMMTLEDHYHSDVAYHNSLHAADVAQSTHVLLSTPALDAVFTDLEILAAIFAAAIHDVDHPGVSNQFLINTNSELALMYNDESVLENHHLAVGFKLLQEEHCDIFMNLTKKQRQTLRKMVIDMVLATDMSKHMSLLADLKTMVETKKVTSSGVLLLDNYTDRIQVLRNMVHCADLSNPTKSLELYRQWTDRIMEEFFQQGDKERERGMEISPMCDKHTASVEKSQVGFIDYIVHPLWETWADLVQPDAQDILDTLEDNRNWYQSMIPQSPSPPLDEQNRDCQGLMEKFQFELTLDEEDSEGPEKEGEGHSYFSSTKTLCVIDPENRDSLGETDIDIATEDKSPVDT
The target of assay [10] is Guanine nucleotide-binding protein G(i) subunit alpha-1 (Homo sapiens) (UniProt P63096). The assay is described as follows: qHTS Assay for Inhibitors of RGS12 GoLoco Motif Activity (Green Fluorophore) (AID 879).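 Also: 0% = labeled peptide with Gαi1 and full inhibition = labeled peptide alone without protein; negative values mean loss of peptide binding seen as reduced polarization.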 In a few lines:
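Fluorescence polarization assay: 50 nM Gαi1 with 10 nM FITC-labeled RGS12 GoLoco peptide in 10 mM Tris pH 7.5, 150 mM NaCl, 0.1 mM GDP, 0.05% NP40, 10 min at room temperature with compound.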

The nature of assay [11]: Confirmation and Secondary Assay for Modulators of Hemoglobin Beta Chain Splicing at IVS2 654 locus (AID 910).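 Also: HeLa cells stably carrying EGFP split by mutant beta-globin IVS2-654 intron; potency is read from the fitted curve at half-maximal effect; potency of activators that raise GFP signal by restoring correct splicing.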 In outline:
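HeLa cells stably expressing EGFP interrupted by β-globin IVS2-654 intron, seeded overnight in Opti-MEM/2% FCS, then treated 2 days at 37 °C. Restored splicing read as total peak GFP intensity per well by laser scanning cytometry (488 nm excitation, 500–520 nm emission); 500 nM antisense PNA as control.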

The nature of assay [12]: qHTS Assay for Identification of Small Molecule Agonists for Thrombopoietin (TPO) Signaling Pathway (AID 917). Also: % is scaled to controls: 0 for no effect and ±100 for the full control effect. In outline:
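Activators of TPO signaling were sought in murine Ba/F3 cells transfected with the human receptor, using a luciferase gene driven by the Glycoprotein IIb promoter; 24-hr compound exposure at 37 C alongside 26 pM TPO, in IL-3-free medium.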

Assay [13] addresses Muscarinic acetylcholine receptor M1 (Rattus norvegicus) (UniProt P08482). Description: qHTS Assay for Antagonists of Acetylcholine Muscarinic M1 Receptor: Kinetic Measurement of Intracellular Calcium Response (AID 943).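 Also: Fluo-4 calcium signal as peak divided by basal fluorescence over 4 min; nearly all actives have a fitted effect of over 75% in size.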 In outline: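 Rat M1-CHO cells, 2000/well, overnight → Fluo-4 no-wash dye with probenecid, 1 h 37C → compound 10 min, room temp → basal read 6 s → carbachol EC80 (100 nM) → 4 min kinetic read; peak/basal.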

In assay [14] the target is Pyruvate kinase (Leishmania mexicana) (UniProt Q27686). Description: qHTS Validation Assay for Inhibitors of Leishmania Mexicana Pyruvate Kinase (AID 945).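 Also: 0% = DMSO only neutral control wells.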 In a few lines: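 Mutant LmPYK (E451W), 0.2 nM, plus 0.5 mM PEP and 0.1 mM ADP in 50 mM imidazole pH 7.2 containing 0.01% Tween 20 and 0.05% BSA. Incubated 1 h at room temperature; luminescence via PKLight, normalized to DMSO.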
Chain of Pyruvate kinase (Leishmania mexicana) (Q27686 2-499 E452W): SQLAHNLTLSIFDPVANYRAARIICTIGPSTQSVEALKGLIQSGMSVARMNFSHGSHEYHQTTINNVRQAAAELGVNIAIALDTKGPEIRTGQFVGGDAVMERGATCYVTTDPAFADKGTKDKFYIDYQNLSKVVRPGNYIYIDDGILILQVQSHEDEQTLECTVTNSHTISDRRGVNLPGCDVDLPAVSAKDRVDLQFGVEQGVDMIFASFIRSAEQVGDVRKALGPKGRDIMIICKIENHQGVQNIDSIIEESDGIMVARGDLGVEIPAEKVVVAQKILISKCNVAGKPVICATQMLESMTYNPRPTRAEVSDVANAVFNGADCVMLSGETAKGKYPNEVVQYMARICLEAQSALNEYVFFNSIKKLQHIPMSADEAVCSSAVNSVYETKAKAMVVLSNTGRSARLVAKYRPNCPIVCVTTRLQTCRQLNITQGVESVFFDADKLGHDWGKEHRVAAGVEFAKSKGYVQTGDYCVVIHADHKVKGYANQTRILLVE

For assay [15], the target named is Pyruvate kinase PKM (Homo sapiens) (UniProt P14618). Description: qHTS Assay for Activators of Human Muscle Pyruvate Kinase (AID 954; active = well fitted curve in the direction sought with a large enough effect, not every such curve was filed as active;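 also: 0% = uninhibited enzyme and -100% = no enzyme or full thiadiazolimine inhibition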). In a few lines: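 Purified human PKM2 (0.1 nM) with 0.5 mM PEP (Km) and 0.1 mM ADP in 50 mM imidazole pH 7.2, KCl, MgCl2, 1 h at room temperature; ATP formed read by coupled luciferase luminescence. Normalized to no-enzyme/110 uM thiadiazolimine inhibition; 0.3 nM enzyme column for activation.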
Chain of Pyruvate kinase PKM (Homo sapiens) (P14618 whole entry, looked up): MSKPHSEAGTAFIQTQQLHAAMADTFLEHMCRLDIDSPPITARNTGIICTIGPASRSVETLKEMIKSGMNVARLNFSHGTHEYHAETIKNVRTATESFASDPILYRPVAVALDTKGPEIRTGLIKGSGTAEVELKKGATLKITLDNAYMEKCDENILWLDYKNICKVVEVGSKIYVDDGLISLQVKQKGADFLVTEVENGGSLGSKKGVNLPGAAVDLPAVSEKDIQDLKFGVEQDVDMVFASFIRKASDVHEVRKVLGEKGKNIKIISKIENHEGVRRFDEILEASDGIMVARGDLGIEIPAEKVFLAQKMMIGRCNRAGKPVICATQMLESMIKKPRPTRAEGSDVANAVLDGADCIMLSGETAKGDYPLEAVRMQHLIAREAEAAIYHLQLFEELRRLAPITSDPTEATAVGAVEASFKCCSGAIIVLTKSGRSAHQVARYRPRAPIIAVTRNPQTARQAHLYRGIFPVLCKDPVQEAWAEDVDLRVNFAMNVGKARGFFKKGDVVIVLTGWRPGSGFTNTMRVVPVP

Assay [16] deals with Alpha-galactosidase A (Homo sapiens) (UniProt P06280). The assay is described as follows: Counterscreen for Glucocerebrosidase Inhibitors: qHTS Assay for Human alpha-Galactosidase at pH 4.5 (AID 992). Also: 0% is about no effect. In a few lines: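 Human enzyme (2 nM) with 80 uM 4-methylumbelliferyl alpha-D-galactopyranoside in 50 mM citric acid, 0.005% Tween-20, pH 4.5, 20 min at room temperature. Compounds 0.7 nM–77 uM; fluorescence Ex 365/Em 440 after pH 10 stop; AC50 from Hill fits.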
Chain of Alpha-galactosidase A (Homo sapiens) (P06280 whole entry, looked up): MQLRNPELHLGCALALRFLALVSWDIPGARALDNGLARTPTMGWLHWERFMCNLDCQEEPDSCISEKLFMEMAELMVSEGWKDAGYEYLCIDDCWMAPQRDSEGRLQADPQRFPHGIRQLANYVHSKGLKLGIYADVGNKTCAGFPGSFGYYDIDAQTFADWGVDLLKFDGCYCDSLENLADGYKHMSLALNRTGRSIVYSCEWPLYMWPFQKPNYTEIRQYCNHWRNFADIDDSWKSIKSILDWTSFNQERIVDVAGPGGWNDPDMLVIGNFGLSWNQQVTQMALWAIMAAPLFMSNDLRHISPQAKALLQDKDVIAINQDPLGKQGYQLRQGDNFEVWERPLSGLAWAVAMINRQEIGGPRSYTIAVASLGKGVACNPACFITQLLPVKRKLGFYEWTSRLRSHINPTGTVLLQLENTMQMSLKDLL
(In general: Counterscreens check selectivity or assay interference.)

Assay [17] has as its target alpha-glucosidase (Oryza sativa, rice) (UniProt Q653V4). The assay is described as follows: Counterscreen for Glucocerebrosidase Inhibitors: qHTS Assay for Rice alpha-Glucosidase at pH 5.0 (AID 997).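 Also: 0% = full activity with enzyme and -100% = basal without enzyme.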 In a few lines: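 Rice alpha-glucosidase (4 nM final) with 400 uM 4-methylumbelliferyl-alpha-D-glucopyranoside in citrate buffer pH 5.0, 20 min at room temperature, stopped at pH 10; fluorescence 365/440 nm, compounds 0.7 nM–77 uM, AC50 from Hill fits.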

Chain of Glucocorticoid receptor (Homo sapiens) (P04150 whole entry, looked up, the tested form may be a part): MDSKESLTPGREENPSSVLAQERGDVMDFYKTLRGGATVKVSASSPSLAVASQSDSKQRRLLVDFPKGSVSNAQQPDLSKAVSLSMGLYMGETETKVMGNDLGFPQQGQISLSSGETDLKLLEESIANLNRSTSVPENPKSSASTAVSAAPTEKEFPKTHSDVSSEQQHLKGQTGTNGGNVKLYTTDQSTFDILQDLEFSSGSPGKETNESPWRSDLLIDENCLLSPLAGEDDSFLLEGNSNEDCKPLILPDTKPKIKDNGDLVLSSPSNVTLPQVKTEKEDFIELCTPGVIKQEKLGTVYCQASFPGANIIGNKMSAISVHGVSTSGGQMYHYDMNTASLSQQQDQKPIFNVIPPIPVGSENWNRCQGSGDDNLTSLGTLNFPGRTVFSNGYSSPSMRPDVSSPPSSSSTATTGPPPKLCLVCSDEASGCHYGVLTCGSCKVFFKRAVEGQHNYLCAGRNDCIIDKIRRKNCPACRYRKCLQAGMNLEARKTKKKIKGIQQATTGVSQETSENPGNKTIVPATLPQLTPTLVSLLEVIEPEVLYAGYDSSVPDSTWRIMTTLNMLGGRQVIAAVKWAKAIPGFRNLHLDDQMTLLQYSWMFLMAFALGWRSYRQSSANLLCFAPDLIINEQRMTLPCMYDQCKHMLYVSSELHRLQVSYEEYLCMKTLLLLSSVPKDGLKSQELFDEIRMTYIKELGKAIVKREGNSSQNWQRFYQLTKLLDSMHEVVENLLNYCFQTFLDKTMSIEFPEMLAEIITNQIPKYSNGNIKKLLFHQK
Chain of Guanine nucleotide-binding protein G(i) subunit alpha-1 (Homo sapiens) (P63096 whole entry, looked up): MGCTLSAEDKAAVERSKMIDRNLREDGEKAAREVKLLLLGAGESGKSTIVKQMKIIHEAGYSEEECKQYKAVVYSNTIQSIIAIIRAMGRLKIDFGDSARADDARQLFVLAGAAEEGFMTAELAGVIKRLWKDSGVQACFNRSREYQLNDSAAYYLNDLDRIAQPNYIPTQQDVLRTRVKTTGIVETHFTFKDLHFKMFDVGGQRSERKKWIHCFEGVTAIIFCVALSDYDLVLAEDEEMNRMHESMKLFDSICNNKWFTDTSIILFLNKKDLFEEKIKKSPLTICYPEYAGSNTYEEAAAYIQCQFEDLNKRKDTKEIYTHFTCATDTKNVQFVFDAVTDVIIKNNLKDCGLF
Chain of Muscarinic acetylcholine receptor M1 (Rattus norvegicus) (P08482 whole entry, looked up): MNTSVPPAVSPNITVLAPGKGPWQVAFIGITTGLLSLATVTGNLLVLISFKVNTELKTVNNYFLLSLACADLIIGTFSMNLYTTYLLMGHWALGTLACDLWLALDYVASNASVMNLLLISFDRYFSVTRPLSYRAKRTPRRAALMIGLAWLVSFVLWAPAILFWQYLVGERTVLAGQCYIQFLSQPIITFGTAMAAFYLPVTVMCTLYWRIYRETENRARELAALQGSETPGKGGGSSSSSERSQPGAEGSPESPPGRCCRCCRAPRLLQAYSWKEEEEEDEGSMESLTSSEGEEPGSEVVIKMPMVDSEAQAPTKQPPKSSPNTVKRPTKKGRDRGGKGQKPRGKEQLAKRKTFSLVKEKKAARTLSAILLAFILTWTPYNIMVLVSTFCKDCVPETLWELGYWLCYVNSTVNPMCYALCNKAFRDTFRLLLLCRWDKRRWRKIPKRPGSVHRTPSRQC
Chain of Cytochrome P450 1A2 (Homo sapiens) (P05177 whole entry, looked up): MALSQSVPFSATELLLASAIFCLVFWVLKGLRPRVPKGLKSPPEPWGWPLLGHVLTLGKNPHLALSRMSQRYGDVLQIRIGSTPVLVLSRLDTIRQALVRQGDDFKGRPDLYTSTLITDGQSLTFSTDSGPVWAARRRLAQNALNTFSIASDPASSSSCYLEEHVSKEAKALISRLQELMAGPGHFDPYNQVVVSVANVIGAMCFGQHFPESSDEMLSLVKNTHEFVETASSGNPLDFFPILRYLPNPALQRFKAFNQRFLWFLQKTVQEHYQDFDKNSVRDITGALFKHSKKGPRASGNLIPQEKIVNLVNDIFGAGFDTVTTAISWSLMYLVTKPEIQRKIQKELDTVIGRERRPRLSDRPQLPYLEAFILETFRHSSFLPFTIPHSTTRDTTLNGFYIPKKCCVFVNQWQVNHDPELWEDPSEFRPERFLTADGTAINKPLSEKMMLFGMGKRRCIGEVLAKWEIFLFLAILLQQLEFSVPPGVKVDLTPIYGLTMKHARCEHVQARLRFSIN

Take `CN(C)c1ccc(-c2nn3c(-c4ccc(Cl)cc4)nnc3s2)cc1`: in [1], the activity change, negative = inhibition is 21.4%. The values for the Potency in assay [2] and in assay [3] were greater than 20.6 µM and 10 µM (active), respectively.
On to `OC[C@@H]1O[C@@H](n2cnc3cncnc32)[C@@H](O)[C@H]1O`, for which the Potency result in [4], in [8], in [9], in assay [12], in assay [13] and in assay [14] was “inactive” in each case. In addition, the activity change, negative = inhibition in assay [5] is -10.9% [at 38 µM]. In addition, the activity, negative = inhibition in [6] is -14.6% [at 38 µM]. Moreover, the figures for the Potency in assay [2], in assay [7] and in [11] were greater than 46 µM, greater than 46 µM and 5.01 µM (active), respectively. Besides, the result in assay [10], in [15], in assay [16] and in assay [17] was inactive.

These data come from PubChem BioAssay (NCATS).
